High-throughput results deposited in PubChem BioAssay by several laboratories.
TIM10 inh: growth inhibitors of isogenic TIM10 control yeast, primary screen, counter-screen for tim10-1 yeast inhibitor project, luminescence, uHTS. 330,000 compounds, 1.4% hits. S. cerevisiae TIM10 strain growth, BacTiter-Glo luminescence, 24 h. inhibition, % at 10 µM;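 active means inhibition of 40% or more at the single tested concentration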;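 further: wild-type TIM10 isogenic control strain grown at permissive 25 °C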
tim23-1 inh: growth inhibitors of tim23-1 mutant yeast, primary screen, luminescence, uHTS; S. cerevisiae tim23-1 growth, BacTiter-Glo luminescence, 24 h; inhibition, % at 20 µM; 330,000 compounds, 1.3% hits; AID 463212, 2010;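 active means growth inhibition of the mutant yeast at or above 50%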;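 further: temperature-sensitive mutant grown at 25 °C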
SKKanGAS inh: S. pyogenes SKKanGAS growth inhibitors in kanamycin, primary screen, streptokinase expression inhibitor project, SKKanGAS strain, BacTiter-Glo luminescence | 6 h | inhibition, % at 7.5 µM | 300,000 compounds, 1.3% hits | AID 1662, 2009;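 active means mean replicate score, as percent of positive control median, at least 50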;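 further: strain carries kanamycin resistance gene driven by streptokinase promoter and grows in 40 µg/ml kanamycin; loss of luminescence reflects streptokinase promoter inhibition or plain growth inhibition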
NLRP3 yeast inh: NALP3 inflammasome inhibitors in reconstituted yeast, primary screen, luminescence, uHTS; 330,000 compounds, 0.39% hits; Yeast reconstituted NLRP3/ASC/caspase-1, beta-gal luminescence, 24 h; inhibition, % at 10 µM;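 active means inhibition of 50% or more; inactive means inhibition below 50%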
PfHsp90 yeast 2: growth inhibition of PfHsp90-expressing yeast, primary screen, antimalarial PfHsp90 inhibitor project, S. cerevisiae, BacTiter-Glo luminescence, single point, set 2; BacTiter-Glo ATP, 48 h; yeast lacking PDR1 and PDR3 efflux regulators; inhibition, % at 9.4 µM; 310,000 compounds, 0.32% hits; AID 504621, 2011;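 active means every replicate shows inhibition above about 80%, whatever the replicate mean, limit read from the data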
tim10-1 inh: growth inhibitors of tim10-1 mutant yeast, primary screen, luminescence, uHTS; S. cerevisiae tim10-1 ts strain growth, BacTiter-Glo, 24 h; inhibition, % at 20 µM; 330,000 compounds, 2.2% hits;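 active means inhibition of at least 40%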;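 further: mutant grown at 25 °C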
tim10-1 conf: growth inhibitors of tim10-1 mutant yeast, confirmation, single concentration, luminescence, S. cerevisiae. 7,400 compounds, 56% hits. inhibition, % at 20 µM. shares compounds with tim10-1 inh. S. cerevisiae tim10-1 ts strain growth, BacTiter-Glo, 24 h;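 active means inhibition of yeast growth at or above a set limit in either of two repeat tests at 20 µM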;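 further: tim10-1 mutant grown at permissive 25 °C to find synthetic lethal compounds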
Of the large screens only hits and unclear results are named; the others gave an inactive call (follow-up assays come after a bar, where shown). Hits are enriched below; roughly 4.5% of the tested compounds scored in any of these assays.

CC(=O)c1ccc(NC(=O)COC(=O)CC2CC3CCC2C3)cc1 (centres undefined)	none (no result: SKKanGAS inh)
C=CCc1cccc(/C=N/NC(=O)c2ccc3nc[nH]c3c2)c1O	tim10-1 inh 44 | tim10-1 conf inactive
CCC/C=N/NC(=O)c1[nH]c2c([N+](=O)[O-])cccc2c1C	tim10-1 inh 41 | tim10-1 conf inactive
Cc1ccc(C)c(N2CCN(S(=O)(=O)c3ccc4c(c3)NC(=O)CS4)CC2)c1	tim10-1 inh 46 | tim10-1 conf inactive
CC(=O)c1ccc(N2CCN(C3CCC(C(C)(C)C)CC3)CC2)cc1 (centres undefined)	none
CCc1ccccc1NC(=O)CSc1ccsc1[N+](=O)[O-]	none
CC(C)c1ccc(NS(=O)(=O)c2ccc(-n3cccn3)cc2)cc1	tim10-1 inh 45.4 | tim10-1 conf inactive
OCC1(CCOc2ccccc2)CCN(Cc2ccc(OC(F)F)cc2)CC1	none
O=C(Nc1ccc(Oc2cccnc2)cc1)C1CCN(Cc2cc(Cl)ccc2O)CC1	tim10-1 inh 49 | tim10-1 conf inactive
C=COC(=O)CSc1snc(SCC(=O)OC)c1C#N	tim10-1 inh 43 | tim10-1 conf inactive
N#CCC1c2ccccc2CCN1C(=O)Nc1ccc(C(F)(F)F)cc1 (centres undefined)	tim10-1 inh 46 | tim10-1 conf 41
CN(C)c1ccc(C(=O)Nc2nnc(C3=COCCO3)o2)cc1	none
COc1ccccc1NS(=O)(=O)c1cc(-c2cnc(C3CC3)o2)ccc1C	tim10-1 inh 45 | tim10-1 conf inactive
O=C(Nc1ccccc1N1CCCCC1)c1ccc([N+](=O)[O-])o1	tim10-1 inh 51 (no result: SKKanGAS inh, PfHsp90 yeast 2) | tim10-1 conf 51
CC(=O)C(Cl)C(=O)Nc1ccccc1 (centres undefined)	none (no result: TIM10 inh, tim23-1 inh, SKKanGAS inh, NLRP3 yeast inh, tim10-1 inh)
Cc1cccc(NC(=O)c2ccco2)c1C	none
Cc1ccc(S(=O)(=O)/N=C(\N)Nc2nc(C)c3ccccc3n2)cc1	tim10-1 inh 45 | tim10-1 conf inactive
O=C(Nc1ccc(Oc2cccnc2)cc1)C1CCN(Cc2ccc(F)cc2)CC1	none
Cc1noc(C)c1C(=O)Nc1ccccc1C(=O)NCCc1ccccc1	none
CCCN1C(=O)S/C(=C/c2ccc(N3CCOCC3)o2)C1=O	tim10-1 inh 41 | tim10-1 conf 38
O=C1/C(=C/c2ccccc2)SC(=S)N1CC(=O)N1CCCCC1c1cccnc1 (centres undefined)	tim10-1 inh 47 | tim10-1 conf inactive
Cc1nc(CN2CCN(S(=O)(=O)c3c(Cl)cc(Br)cc3Cl)CC2)cs1	tim10-1 inh 49 (no result: SKKanGAS inh, PfHsp90 yeast 2) | tim10-1 conf 44
CCOC(=O)N1CCN(S(=O)(=O)c2ccc(C(=O)N(CCCN(C)C)c3nc4ccc(Cl)cc4s3)cc2)CC1	none
COc1ccc(-n2ccn3c(CCC(=O)N4CCN(c5cccc(C)c5C)CC4)nnc3c2=O)cc1	none
CCCCCCOc1ccc(N2C(=O)CC(N3CCN(CCN=CC4C(=O)CC(C)(C)CC4=O)CC3)C2=O)cc1 (centres undefined)	tim10-1 inh 43.3 | tim10-1 conf 41.4
CN=C(Nc1cc(Cl)ccc1Cl)SC1CC(=O)N(c2ccc(C(=O)OC)cc2)C1=O (centres undefined)	SKKanGAS inh 52, tim10-1 inh 44 (no result: PfHsp90 yeast 2) | tim10-1 conf 42
CC(C(=O)OCC(=O)c1cccc([N+](=O)[O-])c1)N1C(=O)C2C3C=CC(C3)C2C1=O (centres undefined)	none
COc1cc(/C=C/c2nnc3c4ccccc4ncn23)cc(OC)c1OC	tim10-1 inh 44 | tim10-1 conf inactive
Clc1ccc(Cl)c2sc(N3CCCC3)nc12	tim10-1 inh 47 | tim10-1 conf 37
O=S(=O)(/N=C(/Sc1ccccc1)c1ccccc1)c1ccccc1	tim10-1 inh 52 | tim10-1 conf 43
Cc1ccc(C(=O)N2CCc3ccccc3C2)cc1S(=O)(=O)N1CCOCC1	none
